Measured values taken from PubChem BioAssay (Tox21).
Results filed as inconclusive are left out. Where a call stands in place of a potency, no number is given. The source made the active and inactive calls. Unless noted, the call rests on the fitted dose curve; in most records, active means well fitted curve in the direction sought with a large enough effect in the repeat runs; inconclusive means weak or mixed curves; inactive means no such curve, though single readings can be large; an effect the other way counts as inactive or inconclusive.

Tests used:
[1] = qHTS assay to identify small molecule antagonists of the vitamin D receptor (VDR) signaling pathway - cell viability counter screen (AID 743225); conditions: VDR-bla HEK293T viability, CellTiter-Glo luminescence, 16 h; series mostly up to 61 µM; further: nearly all actives have a fitted effect of over 50% in size
Summary of the method: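 Viability counter screen run in the same wells as the beta-lactamase reporter assay: HEK 293T VDR-UAS-bla cells, 16 h compound exposure at 37C with 3 nM (final) 1-alpha,25-dihydroxyvitamin D3. CellTiter-Glo luminescence, 30 min, room temperature.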

[2] = qHTS assay to identify small molecule agonists of the NFkB signaling pathway - cell viability counter screen (AID 1159515; calls by dose curve; further: nearly all actives have a fitted effect of over 55% in size; further: potency means the concentration at half of the fitted maximal effect); conditions: NFkB-bla ME-180 viability, CellTiter-Glo luminescence, 5 h; series mostly up to 61 µM
Summary of the method: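 Plate 2,000 NFkB-bla ME-180 cells/well; incubate overnight. Add compounds, 5 hr at 37 C. Add FRET substrate, 1.5 hr RT. Add CellTiter-Glo, 30 min RT; read luminescence.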

[3] = qHTS assay to identify small molecule agonists of the endoplasmic reticulum stress response signaling pathway - cell viability counter screen (AID 1159517; calls by dose curve; further: nearly all actives have a fitted effect of over 50% in size; further: potency means the concentration at half of the fitted maximal effect); conditions: ESRE-bla HeLa viability, CellTiter-Glo luminescence, 5 h; series mostly up to 61 µM
Summary of the method: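 In parallel with the ESRE reporter read, cytotoxicity was scored by CellTiter-Glo luminescence (30 min, room temperature) on HeLa ESRE-bla cells dosed for 5 hr.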

[4] = qHTS assay to identify small molecule antagonists of the retinoid-related orphan receptor gamma (ROR-gamma) signaling pathway - cell viability counter screen (AID 1159520); conditions: Tet-on RORgamma CHO cells viability, ATP luminescence, 16 h; series mostly up to 92.4 µM; further: nearly all actives have a fitted effect of over 50% in size
Summary of the method: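 Tet-on ROR gamma CHO cells were given compounds for 2 hr, then doxycycline hyclate at 1 uM final, and incubated 16 hr at 37 C. Viability was measured as ATP content by CellTiter-Glo luminescence.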

[5] = qHTS assay to identify small molecule agonists of the AP-1 signaling pathway - cell viability counter screen (AID 1159525; calls by dose curve; further: nearly all actives have a fitted effect of over 55% in size; further: potency means the concentration at half of the fitted maximal effect); conditions: ME-180 AP-1-bla cells viability, ATP luminescence, 5 h; series mostly up to 76.8 µM
Summary of the method: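 Same-well cytotoxicity counter screen of the Tox21 10K library in ME-180 cells. The readout is ATP-dependent luminescence after 5 h compound treatment. Data are normalised to DMSO and tetra n-octyl ammonium bromide controls.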

[6] = qHTS assay to identify small molecule agonists of the AP-1 signaling pathway (AID 1159526; calls by dose curve); conditions: ME-180 (cervical carcinoma) AP-1-bla reporter, beta-lactamase FRET ratio, 5 h; series mostly up to 76.8 µM
[7] = target: Retinoic acid receptor RXR-alpha (Homo sapiens) (UniProt P19793); test: qHTS assay to identify small molecule agonists of the RXR signaling pathway (AID 1159527; calls by dose curve; further: nearly all actives have a fitted effect of over 35% in size); conditions: HEK293T RXRa-UAS-bla, beta-lactamase ratio, 16 h; series mostly up to 76.8 µM
Summary of the method: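 Agonist mode; 9-cis retinoic acid positive control. HEK 293T UAS-bla reporter cells, 2% charcoal-stripped FBS, 16 hr compound exposure at 37 C/5% CO2. LiveBLAzer B/G FRET substrate 2 hr RT; ex 405, em 460/530 nm.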

[8] = qHTS assay to identify small molecule agonists of the RXR signaling pathway - cell viability counter screen (AID 1159529); conditions: RXR-alpha-bla HEK293T viability, CellTiter-Glo, 16 h; series mostly up to 76.8 µM; further: nearly all actives have a fitted effect of over 50% in size; further: potency means the concentration at half of the fitted maximal effect
Summary of the method: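 Luminescence from CellTiter-Glo (30 min, RT) measured viability in the same wells as the beta-lactamase reporter readout. Cells: GeneBLAzer RXR-alpha HEK 293T, 2% charcoal-stripped FBS. Compound exposure 16 hr, 37 C.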

[9] = qHTS assay to identify small molecule antagonists of the retinoid acid receptor (RAR) signaling pathway - cell viability counter screen (AID 1159551); conditions: C3RL4 cells viability, ATP luminescence (CellTiter-Glo), 6 h; series mostly up to 92.4 µM; further: nearly all actives have a fitted effect of over 35% in size
Summary of the method: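 Viability of C3RL4 cells is quantified from ATP by luminescence after 6 h treatment at 37 C with compounds and 1 uM retinol.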

[10] = qHTS assay to identify small molecule antagonists of the retinoic acid receptor (RAR) signaling pathway (AID 1159552; further: nearly all actives have a fitted effect of over 50% in size); conditions: C3RL4 RARE luciferase reporter, retinol-stimulated, 6 h; series mostly up to 92.4 µM
Summary of the method: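 Luminescence from a RARE luciferase reporter in C3RL4 cells served as read-out. Cells received compounds together with 1 uM final retinol and incubated 6 hr at 37 C before detection reagent was added for 30 min at room temperature.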

[11] = qHTS assay to identify small molecule agonists of the retinoic acid receptor (RAR) signaling pathway (AID 1159553); conditions: C3RL4 RARE luciferase reporter, agonist, 6 h; series mostly up to 73.3 µM
Summary of the method: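 Compounds dissolved in DMSO were pinned onto C3RL4 cells seeded the previous day, and plates were held 6 hr at 37 C. RARE-driven luciferase output was then read by luminescence.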

[12] = qHTS assay to identify small molecule antagonists of the estrogen related receptor (ERR) signaling pathway from Tox21 library - cell viability counter screen (AID 1224834); conditions: ERR reporter cells viability, CellTiter-Fluor, 17.5 h; series mostly up to 92.4 µM; further: nearly all actives have a fitted effect of over 30% in size; further: potency means the concentration at half of the fitted maximal effect
Summary of the method: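 In this quantitative HTS format, ERR cells receive compounds in DMSO and are incubated for 17.5 h at 37 C. Live-cell protease activity is then detected with CellTiter-Fluor.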

[13] = target: Nuclear receptor ROR-gamma (Homo sapiens) (UniProt P51449); test: qHTS assay to identify small molecule antagonists of the retinoid-related orphan receptor gamma (ROR-gamma) signaling pathway (AID 1159521; further: nearly all actives have a fitted effect of over 50% in size; further: potency means the concentration at half of the fitted maximal effect); conditions: Tet-on RORgamma CHO cells, RORE-luciferase, 16 h; series mostly up to 92.4 µM
Summary of the method: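 Luminescence readout (ONE-Glo, 30 min RT) after 16 h doxycycline induction; loss of signal scored as antagonism. CHO cells with TET-inducible RORγ and RORE-LUC reporter; compounds added 2 h before 1 uM final doxycycline.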

Retinoic acid receptor RXR-alpha (Homo sapiens), sequence (P19793 whole entry, looked up): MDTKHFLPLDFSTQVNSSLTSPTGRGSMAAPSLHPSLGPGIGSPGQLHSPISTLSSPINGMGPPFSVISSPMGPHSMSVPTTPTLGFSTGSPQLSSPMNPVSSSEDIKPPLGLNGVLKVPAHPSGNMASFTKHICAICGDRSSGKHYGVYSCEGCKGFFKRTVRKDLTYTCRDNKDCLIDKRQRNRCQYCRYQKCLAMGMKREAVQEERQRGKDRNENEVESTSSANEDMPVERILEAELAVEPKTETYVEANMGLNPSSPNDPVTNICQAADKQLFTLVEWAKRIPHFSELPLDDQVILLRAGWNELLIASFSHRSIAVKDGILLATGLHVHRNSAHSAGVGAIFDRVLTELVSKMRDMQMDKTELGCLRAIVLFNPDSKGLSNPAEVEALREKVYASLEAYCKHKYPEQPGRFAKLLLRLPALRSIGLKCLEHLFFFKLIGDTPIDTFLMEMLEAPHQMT

SMILES	Potency [1]	Potency [2]	Potency [3]	Potency [4]	Potency [5]	Potency [6]	Potency [7]	Potency [8]	Potency [9]	Potency [10]	Potency [11]	Potency [12]	Potency [13]
CCCCCCCC/C=C\CCCCCCCC(=O)OCC	inactive	inactive	inactive	inactive	inactive	inactive	inactive	inactive	inactive	inactive	inactive	inactive	–
CNC(=O)CN(CCN(CCN(CC(=O)[O-])CC(=O)NC)CC(=O)[O-])CC(=O)[O-].O.[Gd+3]	inactive	inactive	inactive	inactive	inactive	inactive	inactive	inactive	–	–	–	inactive	–
CC(=O)c1ccc2c(c1)N(CCCN1CCC(CCO)CC1)c1ccccc1S2	–	inactive	inactive	inactive	inactive	–	–	10.7 µM (active)	inactive	–	–	23.7 µM (active)	–
CCCCC(=O)OCC(=O)[C@H]1[C@H](C)C[C@H]2[C@@H]3C[C@H](F)C4=CC(=O)C=C[C@]4(C)[C@@]3(F)[C@@H](O)C[C@@]21C	inactive	inactive	inactive	inactive	inactive	inactive	inactive	–	inactive	–	–	inactive	–
NS(=O)(=O)c1ccc(N2CCCCS2(=O)=O)cc1	inactive	inactive	inactive	inactive	inactive	inactive	inactive	inactive	inactive	inactive	inactive	inactive	–
Nc1ccccc1S(=O)(=O)c1ccccc1	inactive	inactive	inactive	inactive	inactive	inactive	inactive	inactive	inactive	inactive	inactive	inactive	–
O[C@@H](COc1cccc2ncccc12)CN1CCN(C2c3ccccc3[C@@H]3[C@H](c4ccccc42)C3(F)F)CC1 (some centres not stated)	–	inactive	inactive	inactive	–	inactive	–	–	inactive	–	–	9.44 µM (active)	inactive
COC(C)(C)CCO	inactive	inactive	inactive	inactive	inactive	inactive	inactive	inactive	–	inactive	inactive	inactive	–
CC(=O)c1cccc([N+](=O)[O-])c1	inactive	inactive	inactive	inactive	inactive	inactive	–	inactive	inactive	–	–	inactive	–
Cc1ccc(N=Nc2c(O)c(C(=O)O)cc3ccccc23)c(S(=O)(=O)O)c1	inactive	inactive	inactive	inactive	inactive	–	inactive	inactive	inactive	inactive	–	21 µM (active)	–
CCCCC1=NC2(CCCC2)C(=O)N1Cc1ccc(-c2ccccc2-c2nn[nH]n2)cc1	inactive	inactive	inactive	inactive	inactive	inactive	inactive	inactive	inactive	inactive	inactive	–	–
O=C(O)c1ccc(S(=O)(=O)O)cc1C(=O)O	inactive	inactive	inactive	inactive	inactive	inactive	inactive	inactive	inactive	inactive	–	inactive	–
CN(C)CCN(Cc1ccsc1)c1ccccn1	inactive	inactive	inactive	inactive	inactive	inactive	inactive	inactive	–	inactive	inactive	inactive	–
CC(=O)NO	inactive	inactive	inactive	inactive	inactive	inactive	inactive	inactive	inactive	–	inactive	inactive	–
C=C(C)C(=O)OCCO	inactive	inactive	inactive	inactive	inactive	inactive	inactive	inactive	inactive	inactive	–	inactive	–
CCOC(=O)c1cccnc1	inactive	inactive	inactive	inactive	inactive	inactive	inactive	inactive	inactive	–	–	inactive	–
CCCCCCCCCCCCCCOS(=O)(=O)O	–	inactive	inactive	inactive	54.9 µM (active)	–	–	21.9 µM (active)	–	–	–	–	–
CCCCCCOC(=O)NC(=N)c1ccc(NCc2nc3cc(C(=O)N(CCC(=O)OCC)c4ccccn4)ccc3n2C)cc1	–	19 µM (active)	21.3 µM (active)	inactive	–	–	–	10.7 µM (active)	inactive	inactive	inactive	29.8 µM (active)	11.9 µM (active)
